# From PubChem BioAssay (NCATS)
# Several values for one entry are separate records, joined by “and”; a condition that tells them apart may be missing. Equal entries are not always repeated. Results filed as inconclusive are left out. Activity calls are given as the source filed them. Calls follow the shape of the dose curve; as a rule, active = well fitted activation curve with a large enough effect in the signal ratio; inconclusive = small, poorly fitted or top-dose-only effect, or a change in a side signal; inactive = flat fitted curve, though single readings scatter; the % refers to the signal ratio.
# Assay: qHTS assay for small molecule activators of the nuclear factor-kappa B (NF-kB) signaling pathway (AID 651749); also: series mostly up to about 77 µM; % of control where 0% means no effect
# Conditions: NF-kB-bla ME-180 cells, beta-lactamase FRET ratio, 16 h; hits give high values
# Source text: National Center for Advancing Translational Sciences [NCATS] NIH Chemical Genomics Center [NCGC] U.S. Environmental Protection Agency [EPA] National Institutes of Environmental Health Sciences [NIEHS] National Toxicology Program [NTP] Assay Overview: Transcription factors and their stimulated target gene expression play pivotal roles across many cellular processes including responses to environmental stimuli. Proper regulation of associated pathways is critical to maintain cell health and function. Constitutive activation of transcription factor pathways has been implicated in tumors as it may block cellular functions such as apoptosis and lead to invasion and metastasis. One important transcription factor that stimulates gene expression in response to cytokines, UV radiation, and other stimuli is nuclear factor-kappa B (NF-kB). To measure activation of the NF-kB pathway, the NF-kB-bla ME-180 cell line stably expressed beta-lactamase reporter gene under the regulation of a NF-kB response element was obtained from Invitrogen. This assay allows measurement of the NF-kB pathway activity induced by compounds in a ME-180 cell line. This system quantitates NF-kB activity using a FRET-based assay system where beta-lactamase expression disrupts FRET, allowing for fluorescent measurement of activity.
# Assay Protocol Summary: For toxicology screening, 2,000 cells in 5 uL/well were dispensed into black, clear-bottom 1536-well plates using a Multidrop Combi (Thermo Scientific) dispenser. Following transfer of 23 nL compound or DMSO vehicle by a pin tool, the plates were incubated 16 hr at 37C and 5% CO2.
row,SMILES,activation
1,Cc1ccc(CO)cc1,-1.4% (inactive)
2,O=C(O)c1ccc(Cl)cc1Cl,-0.499% (inactive)
3,Nc1ccccc1[N+](=O)[O-],0.892% (inactive)
4,C=CCCCC,0.582% (inactive)
5,CCCCOCCOCCOCCCC,0.513% (inactive)
6,Nc1ccccc1S(=O)(=O)O,-0.0968% (inactive)
7,CC(C)=C1CCC(C)CC1=O (stereo not given),-0.315% (inactive)
8,CCc1ccccc1O,0.236% (inactive)
9,Cc1c(C(=O)O)cccc1[N+](=O)[O-],0.0023% (inactive)
10,OC/C(Br)=C(\Br)CO,0.22% (inactive)
11,CC(=O)Nc1ccc(N)cc1,-0.653% (inactive)
12,O=C(O)c1ccccc1C(=O)O,-0.93% (inactive)
13,O=C1OC(=O)c2cc([N+](=O)[O-])ccc21,-0.857% (inactive)
14,NC(=O)/N=N/C(N)=O,2.36% (inactive)
15,CCCCC(CC)COC(=O)CCCCC(=O)OCC(CC)CCCC (stereo not given),0.278% (inactive) and -0.188% (inactive)
16,CCCOCC(C)OCC(C)O (stereo not given),-1.44% (inactive)
17,Cc1ccc(C#N)cc1,0.0681% (inactive)
18,COC(=O)CS,-0.561% (inactive)
19,CCOc1ccccc1N,-1.4% (inactive)
20,CC(=O)c1ccc([N+](=O)[O-])cc1,0.321% (inactive)

row,SMILES,activation
1,O=C(O)CNC(=O)c1ccc(CO)o1,0.936% (inactive)
2,C/C(C=O)=C/c1ccccc1,-1.45% (inactive)
3,C[C@@H]1CC2(OC3C[C@@]4(C)C5=CC[C@H]6C(C)(C)C(O[C@@H]7OC[C@@H](O)[C@H](O)[C@H]7O)CC[C@@]67C[C@@]57CC[C@]4(C)C31)OC(O)C1(C)OC21 (stereo not given in full),-1.92% (inactive)
4,CCOCCOCC,-0.436% (inactive)
5,CC(C)CCOC(=O)/C=C/c1ccccc1,-1.28% (inactive)
6,Fc1ccccc1,0.343% (inactive)
7,CC(=O)CC(C)C,0.24% (inactive)
8,CC=C(Cl)Cl,-0.14% (inactive)
9,CNc1ccc([N+](=O)[O-])cc1,-1.5% (inactive)
10,Clc1ccccn1,-1% (inactive)
11,CC(C)Cc1nccs1,0.674% (inactive)
12,CCOC(C)(C)C,0.0467% (inactive)
13,C=C(C)C(=O)OCCCCCC,0.571% (inactive)
14,Cc1c(N)cccc1N,-1.33% (inactive)
15,N#CCc1ccccc1[N+](=O)[O-],-0.713% (inactive)
16,OCCO,-0.33% (inactive)
17,CCCCC(CC)CO (stereo not given),-1.43% (inactive)
18,O=C1CCCCC1,-1.28% (inactive)
19,CN(C)CCCCl,0.444% (inactive)
20,CC/C=C/C#N,-2.54% (inactive)
